HP1b chromo inh: blocks HP1-beta chromodomain binding to methylated histone tails. P83916. AID 540317. hit rate 0.56% among 390,000. AlphaScreen HP1-beta / biotin-H3K9me3 peptide binding. Potency, µM (highest dose often 114 µM), for inactives: at the top dose activity change, negative = inhibition, hits mostly inhibitors; further: potency means the concentration at half of the fitted maximal effect; nearly all actives have a fitted effect of over 70% in size
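HP1-beta protein (50 nM final) preincubated 30 min at room temperature with biotinylated H3(1-18)K9me3 peptide (50 nM) in PBS pH 7.4, 0.01% Tween-20, then compound added for 30 min. AlphaScreen streptavidin donor/nickel chelate acceptor beads (10 ug/mL final), 30 min dark, luminescence read.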
PI5P4K alpha inh: PI5P4K alpha (human) kinase inhibition; AID 652105; P48426; PI5P4Kalpha enzyme, ADP-Glo luminescence, 60 min; hits give low values; max response, %; hit rate 1.2% among 330,000; active means max response of -50% or lower; inconclusive means between -30% and -50%; inactive means -30% or higher; further: value at the top dose of about 77 µM; on the % scale 0 is the no-effect control and ±100 the full control effect
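ADP-Glo luminescence end-point read after a 60 min room-temperature kinase reaction of PI5P4Kalpha plus substrate, initiated with ATP at 5 microM final. Buffer: 0.038 M HEPES pH 7.4, EGTA, 0.1% CHAPS, 5% DMSO.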
BAZ2B block: blocks human BAZ2B; Q9UIF8; AlphaScreen BAZ2B-H3K14Ac peptide displacement; Potency, µM (titrated, usually from 114 µM), for inactives: top-dose activity change, negative = inhibition, usual class: inhibitors; hit rate 4.4% among 360,000; AID 504333; further: potency means the concentration at half of the fitted maximal effect; on the % scale 0 is the no-effect control and ±100 the full control effect; nearly all actives have a fitted effect of over 60% in size
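Compounds, titrated to a top concentration of 110 uM, were incubated 30 min at room temperature with preformed BAZ2B/acetyl-K14 H3 peptide complex (50 nM each). Proximity signal was measured by AlphaScreen after 20 min with beads.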
JMJD2A Tudor: inhibitors of human JMJD2A Tudor domain; hit rate 4.4% among 390,000; AlphaScreen JMJD2A-Tudor / H3K4me3 peptide binding; Potency, µM (doses to about 114 µM), for the others: at the highest dose activity change, negative = inhibition, hits mostly inhibitors; O75164; AID 504339; further: potency means the concentration at half of the fitted maximal effect; on the % scale 0 is the no-effect control and ±100 the full control effect; nearly all actives have a fitted effect of over 50% in size
GCN5L2 inh: inhibitors of human GCN5L2 histone acetyltransferase; Q92830; GCN5L2 HAT assay, ThioGlo1 CoA-SH fluorescence; Potency, µM (highest dose often 58.9 µM), for the others: top-dose activity change, negative = inhibition, most hits filed as inhibitors; hit rate 0.21% among 390,000; AID 504327; further: potency means the concentration at half of the fitted maximal effect; on the % scale 0 is the no-effect control and ±100 the full control effect
Target sequence (Q92830 whole entry, looked up): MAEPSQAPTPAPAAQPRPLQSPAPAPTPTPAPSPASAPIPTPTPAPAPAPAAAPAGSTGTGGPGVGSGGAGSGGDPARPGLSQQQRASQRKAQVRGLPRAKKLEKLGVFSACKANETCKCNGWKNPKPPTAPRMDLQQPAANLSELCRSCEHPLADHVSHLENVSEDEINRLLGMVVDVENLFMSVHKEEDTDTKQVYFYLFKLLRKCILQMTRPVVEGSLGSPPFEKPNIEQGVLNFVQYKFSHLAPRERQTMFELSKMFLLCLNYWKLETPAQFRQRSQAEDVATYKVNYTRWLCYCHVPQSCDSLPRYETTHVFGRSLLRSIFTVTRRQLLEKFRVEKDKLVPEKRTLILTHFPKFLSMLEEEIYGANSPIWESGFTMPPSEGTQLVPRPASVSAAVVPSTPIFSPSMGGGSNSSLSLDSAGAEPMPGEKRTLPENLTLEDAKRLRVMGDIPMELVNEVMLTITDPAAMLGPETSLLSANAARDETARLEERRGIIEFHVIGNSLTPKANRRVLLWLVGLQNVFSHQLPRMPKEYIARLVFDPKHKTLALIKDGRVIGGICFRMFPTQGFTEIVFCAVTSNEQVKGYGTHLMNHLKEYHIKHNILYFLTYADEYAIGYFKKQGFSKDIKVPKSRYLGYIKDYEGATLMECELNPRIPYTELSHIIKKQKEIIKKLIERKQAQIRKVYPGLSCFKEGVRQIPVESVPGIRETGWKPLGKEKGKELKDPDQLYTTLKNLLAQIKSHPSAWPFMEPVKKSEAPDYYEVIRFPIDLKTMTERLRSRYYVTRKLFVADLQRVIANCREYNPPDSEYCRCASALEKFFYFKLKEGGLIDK
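ThioGlo1-coupled HAT assay: 20nM GCN5L2, 70uM acetyl-CoA, 75uM H3(1-25) peptide, pH 7.5. Fluorescence read at 340/540nm at start and after 20 min at room temperature.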
PLK1 PBD block: blocks phosphopeptide binding to human PLK1 polo-box domain; P53350; Plk1 PBD binding of FITC phosphopeptide, fluorescence polarization; Potency, µM, without a hit: max response, negative = inhibition, hits mostly inhibitors; hit rate 2.8% among 360,000; further: potency means the concentration at half of the fitted maximal effect; series mostly up to about 57 µM; on the % scale 0 is the no-effect control and ±100 the full control effect; nearly all actives have a fitted effect of over 65% in size
The depositor's hits bear a star; [ ] = dose if it differs, or a comment. Compounds with a hit are over-represented: about 7% of the library has one in this group of screens. Unless noted, the call rests on the fitted dose curve; in most records, active means well fitted curve in the direction sought with a large enough effect; inconclusive means small, poorly fitted or top-dose-only effect, or another doubt; inactive means no such curve, though single readings can be large; an effect the other way counts as inactive or inconclusive.

`Nc1nc(=S)c2ncn(C3OC(CO)C(O)C3O)c2[nH]1` (centres undefined) gave HP1b chromo inh inconclusive, PI5P4K alpha inh -80.7*, BAZ2B block 44.7µM*, JMJD2A Tudor 7.94µM*, GCN5L2 inh inconclusive and PLK1 PBD block 10.6µM*.
`C/C(=C\c1ccccc1)CN1CCN(c2ccccc2F)CC1` gave HP1b chromo inh inconclusive, BAZ2B block -37.8%, JMJD2A Tudor 5.01µM* and PLK1 PBD block 3.2%.
Cc1ccc(CN2CCN(/N=C/C=C/c3ccccc3[N+](=O)[O-])CC2)cc1 was read as HP1b chromo inh 17.8µM*, PI5P4K alpha inh 3.2, BAZ2B block 20µM*, JMJD2A Tudor 14.1µM*, GCN5L2 inh 1.5% and PLK1 PBD block -19.6%.
CCOC(=O)/C(C)=N/NC(=O)c1ccc([N+](=O)[O-])cc1 was read as HP1b chromo inh 20.7%, PI5P4K alpha inh 0.9, BAZ2B block -22.5%, JMJD2A Tudor -11.4%, GCN5L2 inh 1.5% and PLK1 PBD block -10.5%.
`CCc1ccc(NC(=O)Nc2cc(C(=O)O)ccc2N2CC3CC(C2)c2cccc(=O)n2C3)cc1` (centres undefined) gave HP1b chromo inh 55.6%, PI5P4K alpha inh 0.0, BAZ2B block -14.0%, JMJD2A Tudor -22.6%, GCN5L2 inh -6.6% and PLK1 PBD block -14.3%.
For Cc1cc(=O)[nH]c(NN=C2C3CC4CC(C3)CC2C4)n1 the results were HP1b chromo inh 43.0%, PI5P4K alpha inh -7.1, BAZ2B block 8.1%, JMJD2A Tudor inconclusive, GCN5L2 inh -4.5% and PLK1 PBD block -4.4%.
For COc1ccccc1N1CCN(C(=O)c2cc3ccc4ccc(C)[nH]c4c3n2)CC1 the results were HP1b chromo inh 1.5%, BAZ2B block -25.4%[57.1 µM], JMJD2A Tudor inconclusive and GCN5L2 inh -9.6%.
Screening COc1ccccc1NC(=O)Cc1nc(CCl)cs1 returned HP1b chromo inh 23.7%, PI5P4K alpha inh 1.5, BAZ2B block 56.2µM*, JMJD2A Tudor inconclusive, GCN5L2 inh -1.8% and PLK1 PBD block -1.3%.
C#CCOCCOCCOCCNc1nc(N2CCOCC2)nc(N2CCN(C(=O)[C@H](CCCCN)n3cc([C@@H](N)CO)nn3)CC2)n1 was read as HP1b chromo inh 17.3%, PI5P4K alpha inh 0.1, BAZ2B block 50.1µM*, JMJD2A Tudor 79.4µM*, GCN5L2 inh -0.5% and PLK1 PBD block -4.4%.
Screening CCCCN(C)C(=O)c1nc2ccccn2c1CN1CCN(c2cnccn2)CC1 returned HP1b chromo inh 18.9%, PI5P4K alpha inh 0.1, BAZ2B block -0.1%, JMJD2A Tudor -14.7%, GCN5L2 inh -3.8% and PLK1 PBD block -4.5%.
`CN(Cc1ccccc1)C(=O)C1CCCN1S(=O)(=O)c1ccc2c(c1)n(C)c(=O)c(=O)n2C` (centres undefined) gave HP1b chromo inh -9.5%, PI5P4K alpha inh -1.7, BAZ2B block -1.4%, JMJD2A Tudor -10.0%, GCN5L2 inh -15.4% and PLK1 PBD block -18.1%.
CCc1ccccc1NC(=O)c1ccc2c(O)c(S(=O)(=O)c3ccc(OC)cc3)c(=O)[nH]c2c1 was read as HP1b chromo inh -8.5%, PI5P4K alpha inh -21.6, BAZ2B block -9.7%, JMJD2A Tudor 20µM*, GCN5L2 inh -6.6% and PLK1 PBD block 3.36µM*.
Screening CCCOc1ccccc1NC(=O)/C=C/c1ccc(OC)c(S(=O)(=O)N2CCOCC2)c1 returned PI5P4K alpha inh 2.7 and PLK1 PBD block -6.0%.
Screening O=C(c1ccc(S(=O)(=O)Cc2cc(F)ccc2F)c([N+](=O)[O-])c1)N1CCOCC1 returned PI5P4K alpha inh -2.7 and PLK1 PBD block 26.7µM*.
Screening COc1cccc2c1C1(O)C2CCCCCCCCCC12OCCCO2 (centres undefined) returned HP1b chromo inh 17.9%, PI5P4K alpha inh -5.3, JMJD2A Tudor -4.2% and PLK1 PBD block -10.6%.
Screening Cc1ccccc1NC(=O)COc1coc(CN2CCCc3ccccc32)cc1=O returned HP1b chromo inh 6.1%, PI5P4K alpha inh -8.3, BAZ2B block 50.1µM*, JMJD2A Tudor inconclusive, GCN5L2 inh 0.2% and PLK1 PBD block -3.9%.
O=C(CCCN1C(=O)/C(=C/c2ccccc2)SC1=S)N1CCOCC1 was read as HP1b chromo inh inconclusive, PI5P4K alpha inh 0.1, BAZ2B block 39.8µM*, JMJD2A Tudor -35.9%, GCN5L2 inh -9.5% and PLK1 PBD block -19.0%.
Screening O=C1NNC(c2ccccc2)=N/C1=C\c1ccccc1Cl returned HP1b chromo inh 18.6%, PI5P4K alpha inh -2.5, BAZ2B block -18.3%, JMJD2A Tudor -31.6%, GCN5L2 inh 2.5% and PLK1 PBD block -9.5%.
CC(C)(C)OC(=O)NCc1nnc(-c2nc3ccccc3[nH]2)o1 was read as JMJD2A Tudor -32.2%.
Screening CCCOc1ccc(OCCOCCNCc2ccccc2)cc1 returned HP1b chromo inh inconclusive, PI5P4K alpha inh -0.4, BAZ2B block inconclusive, JMJD2A Tudor 17.8µM*, GCN5L2 inh 0.9% and PLK1 PBD block -7.9%.
`O=C(Nc1ccccc1C(F)(F)F)c1cc2ccccc2o1` gave HP1b chromo inh 33.6%, PI5P4K alpha inh 5.3, BAZ2B block 8.1%, JMJD2A Tudor 24.5%, GCN5L2 inh -4.9% and PLK1 PBD block -14.4%.
Screening O=C(CSc1ccc(Cl)cc1)Nn1cnnc1 returned HP1b chromo inh 83.0%, BAZ2B block 13.4%, JMJD2A Tudor 13.6%, GCN5L2 inh -1.6% and PLK1 PBD block 10.6µM*.
COc1ccc(C(CCN2CCN(c3ccccc3)CC2)c2c(O)cc(OC)cc2OC)cc1 (centres undefined) was read as HP1b chromo inh -23.1%, PI5P4K alpha inh -1.2, BAZ2B block 28.2µM*, JMJD2A Tudor 15.8µM*, GCN5L2 inh -5.6% and PLK1 PBD block 6.2%.
Screening CCCCN1C(=O)/C(=C/C=C2\N(C)c3ccccc3C2(C)C)SC1=S returned BAZ2B block 8.91µM* and GCN5L2 inh -7.4%.
For CC(C)OC(=O)c1c2c(n3ccccc13)C(=O)c1ccccc1C2=O the results were HP1b chromo inh inconclusive, PI5P4K alpha inh 0.4, BAZ2B block 31.6µM*, JMJD2A Tudor inconclusive, GCN5L2 inh 3.4% and PLK1 PBD block -14.9%.
CCN(CC)c1ccc(NC(=S)Nc2ccc(F)cc2)cc1 was read as HP1b chromo inh 25.1µM*, PI5P4K alpha inh -6.9, BAZ2B block 22.4µM*, JMJD2A Tudor 35.5µM*, GCN5L2 inh -6.4% and PLK1 PBD block inconclusive.

Compound activity (PubChem)
